We go through 72 compounds from PubChem BioAssay AID2253 (Southern Research Specialized Biocontainment Screening …, 2010).

About 1,300 (59%) of roughly 2,200 compounds were called active. How the calls were made is not given here. So high a share suggests a set chosen from earlier hits. These entries were drawn from the full list. Measured potencies and affinities stand elsewhere.

The nature of this test: THP-1 cell cytotoxicity, dose response, cytotoxicity control for Salmonella PhoP regulon inhibitors, S. typhimurium screen hits (AID 2253). The conditions noted are these: THP-1 viability, CellTiter-Glo luminescence, 72 h; series mostly up to 50 µM. (In general: Cellular ATP, detected with luciferase, serves as a proxy for viable cell number.)
As for `CCN1C(=O)/C(=C/N2CC(C)CC(C)C2)SC1=S` (configuration not stated), the result was inactive.

With `Cc1ccc(NC2CC(=O)N(Cc3ccccc3)C2=O)cc1` (configuration not stated), the compound was called inactive.

`CCc1ccc(NC(=O)c2noc3c2CCc2ccccc2-3)cc1`: the compound was called inactive.

As for `Cc1ccc(N2C(=O)CC(n3ccnc3)C2=O)cc1C` (configuration not stated), the outcome was inactive.

Turning to `COc1ccc2cc(C)c3nnc(SCC(=O)Nc4nc(-c5ccccc5)cs4)n3c2c1`, the outcome was inactive.

For the compound `CN(C)CC(=O)Nc1nc(-c2ccccc2)cs1`, the outcome was inactive.

`CS(=O)(=O)c1ccc([C@@H](O)[C@@H](CO)NC(=O)C(Cl)Cl)cc1`: the compound was called inactive.

As to `CCOCc1nnc(NC(=O)COC)s1`, the compound was called inactive.

As to `CC(NC(=O)CSc1nc2c(cc1C#N)CN(C)CC2)c1ccccc1` (configuration not stated), the compound was called inactive.

With `COc1cccc(C=NCCNC(=O)c2nonc2N)c1O`, the compound was classed as inactive.

With `O=C1CCc2cc(S(=O)(=O)N3CCN(c4cccc(Cl)c4)CC3)ccc2N1`, the compound was called inactive.

On to `CCN(CC)c1ccc(/C=C(\C#N)C(=O)NCc2ccco2)cc1`, for which the outcome was inactive.

In the case of `CCOC(=O)C1CCCN(S(=O)(=O)c2ccc(Br)c(OC)c2)C1` (configuration not stated), the compound was called inactive.

As to `CCn1cc(C(=O)O)c(=O)c2cc(F)c(N3CCN(C(=S)Nc4ccc(OC)cc4)CC3)cc21`, the call was inactive.

Turning to `C/C(Nc1ccc(F)cc1)=C(/C#N)C(N)=O`, the compound was classed as inactive.

With `Cc1cc(-c2c(C)n([O-])c(C)c(C)[n+]2=O)ccc1F`, the compound was classed as inactive.

As for `CCC(Sc1ncccc1C(=O)OC(C)C)C(=O)N1CCOCC1` (configuration not stated), the compound was classed as inactive.

As to `Cc1cc(NC(=O)c2cnn3cccnc23)no1`, the call was inactive.

Consider `CCn1cc(C(=O)NCCCO)c(=O)c2cc(F)c(N3CCN(C)CC3)cc21`, for which the compound was called inactive.

Take `O=c1[nH]c(CSc2nnc(NCCCN3CCOCC3)s2)nc2cc(Cl)ccc12`: the result was inactive.

On to `C=CC#CC[N+]1(CC#Cc2ccccc2)CCOCC1`, for which the compound was classed as inactive.

On to `CN1CCCC(OC(=O)c2ccc(Cl)cc2)C1` (configuration not stated), for which the result was inactive.

With `FC(F)(F)c1cccc(NC(=S)NCCN2CCOCC2)c1`, the outcome was inactive.

For `O=C(O)/C=C/C(=O)Nc1cccc(C(F)(F)F)c1`, the outcome was inactive.

In the case of `c1ccc(-c2nnc(SCCC3OCCCO3)o2)cc1`, the call was inactive.

On to `Cc1cc(-c2csc(NC(=O)c3ccc(C#N)cc3)n2)c(C)n1Cc1ccco1`, for which the call was inactive.

As for `Cc1ccc(CNC(=O)C2CCCN(S(=O)(=O)c3c(C)noc3C)C2)cc1` (configuration not stated), the result was inactive.

Turning to `Cc1cccc(-n2c(N)cc(=O)[nH]c2=S)c1C`, the compound was classed as inactive.

In the case of `Cc1cc(C)c(NC(=O)c2cn3c4c(c(N5CCN(C)CC5)c(F)cc4c2=O)OCC3C)c(C)c1` (configuration not stated), the outcome was inactive.

`Cc1ccc(N2C(=O)CC(Nc3ccccc3)C2=O)cc1` (configuration not stated): the compound was called inactive.

Turning to `CC1(C)CC(=O)C(C(=O)/C=C/NCCc2ccccc2)C(=O)C1`, the compound was classed as inactive.

As to `COc1cc(C2C(C(=O)c3ccc(C)o3)=C(O)C(=O)N2CCc2ccccc2)ccc1O` (configuration not stated), the compound was called inactive.

As to `O=c1[nH]c(CN2CCCCC2)nc2ccccc12`, the outcome was inactive.

On to `c1ccc(COc2cccc(CN3CCN(c4ccccn4)CC3)c2)cc1`, for which the call was inactive.

Consider `CCCC(=O)c1c[nH]c(C(=O)NCCCN2CCOCC2)c1`, for which the outcome was inactive.

In the case of `CCOc1ccc(S(=O)(=O)NNC(=S)Nc2ccc(Br)cc2)cc1`, the compound was classed as inactive.

As to `O=C(CSc1nc2ccccc2o1)Nc1ccc(N2CCOCC2)c(Cl)c1`, the result was inactive.

In the case of `O=C(CSc1nc2ccccc2o1)Nc1ccc(N2CCOCC2)cc1`, the outcome was inactive.

Turning to `CCCCC(=O)NCCNC(=O)c1cc(OCC(F)(F)F)ccc1OCC(F)(F)F`, the call was inactive.

With `COc1ccc(-c2ccc(-c3noc(-c4cccs4)n3)c(OC)n2)cc1`, the compound was classed as inactive.

Consider `Cc1noc(C)c1CSc1nc2ccccc2nc1NS(=O)(=O)c1ccc(Cl)cc1`, for which the result was inactive.

On to `Fc1cccc(NCc2cn3ccccc3n2)c1`, for which the compound was called inactive.

On to `COc1ccc(CN2C(=O)Cc3c2nc(N)c2c(N)nc(N4CCCCC4)c(C#N)c32)cc1`, for which the compound was called inactive.

`CCCCNC(=O)c1cn(CC)c2cc(N3CCN(C)CC3)c(F)cc2c1=O`: the result was inactive.

In the case of `CCn1cc(C(=O)O)c(=O)c2cc(F)c(N3CCN(C(=S)NC(=O)c4ccccc4)CC3)cc21`, the result was inactive.

In the case of `CCCNC(=O)c1cn(CC)c2cc(N3CCN(C)CC3)c(F)cc2c1=O`, the result was inactive.

With `CCn1cc(C(=O)O)c(=O)c2cc(F)c(N3CCN(C(=S)NC(=O)c4ccccc4F)CC3)cc21`, the compound was classed as inactive.

As to `N#C/C=C(/N)c1ccc(Br)cc1`, the compound was classed as inactive.

As to `Oc1ccccc1-c1nc(/C=C/c2ccccc2)nn1-c1ccccc1`, the call was inactive.

With `CCn1cc(C(=O)O)c(=O)c2cnc(N3CCNCC3)nc21`, the compound was classed as inactive.

Take `N#Cc1c(N)n[nH]c1-c1cc2c([nH]1)CCCC2`: the outcome was inactive.

With `O=C(CCN1C(=O)C2C3C=CC(C3)C2C1=O)N1CCN(c2cccc(Cl)c2)CC1` (configuration not stated), the result was inactive.

`O=C(CSc1ccc(Cl)cc1)Nc1ccccc1N1CCN(C(=O)c2ccc(Cl)cc2)CC1`: the compound was called inactive.

Consider `CN(C(=O)c1cccc(C#N)c1)c1nnc(-c2cnccn2)s1`, for which the call was inactive.

For `NC(=O)N1OCC2COc3ccc4ccccc4c3C21` (configuration not stated), the outcome was inactive.

For the compound `COc1c(N2CCN[C@H](C)C2)c(F)cc2c(=O)c(C(=O)O)cn(C3CC3)c12`, the result was inactive.

As to `COC(=O)c1sccc1NC(=O)c1csc2c1CCCC2`, the call was inactive.

As for `CC(=O)Oc1c2occc2cc2ccc(=O)oc12`, the compound was classed as inactive.

`COc1cc(C2Nc3cccc4cccc(c34)N2)cc(OC)c1OC(C)=O`: the outcome was inactive.

For the compound `CCOc1ccc2nc(COC(=O)c3ccco3)c(C(C)=O)[n+]([O-])c2c1`, the outcome was inactive.

On to `CC1=CC(C)(C)n2c(O)c(C3=NC(=S)NC3=O)c3cc(OC(=O)c4cccc5ccccc45)cc1c32`, for which the call was inactive.

For the compound `COC(=O)c1cn(C(=O)c2cccs2)c2ccccc12`, the outcome was inactive.

For `Cc1nc(-c2ccccn2)sc1C(=O)Nc1ccc(F)cc1F`, the call was inactive.

With `Cc1c(NS(=O)(=O)c2ccccc2)c(=O)n(-c2ccccc2)n1C`, the compound was classed as inactive.

On to `Cc1cc2cc(CNS(=O)(=O)c3ccc4ccccc4c3)ccc2n1C`, for which the result was inactive.

For `C=CCSc1ncnc2sc(C)c(C)c12`, the call was inactive.

As for `c1ccn2c(CNc3ncnc4sccc34)nnc2c1`, the compound was called inactive.

On to `N/C(=N\OC(=O)c1cccs1)C1(c2ccc(Cl)cc2Cl)CC1`, for which the outcome was inactive.

For the compound `COc1ccc(C(C)=O)c2c(O)cccc12`, the outcome was inactive.

Regarding `Cc1ccc(C2NNC(=O)C2NC(=O)c2ccccc2)cc1` (configuration not stated), the compound was called inactive.

With `Cc1ccc(S(=O)(=O)NNC(=O)c2ccc(O)cc2)cc1`, the compound was classed as inactive.

In the case of `Nc1nnc(-c2cccc(Cl)c2Cl)c(N)n1`, the compound was classed as inactive.
